Only some compounds are listed: those with a hit (about 10% of all), similar ones and a draw of the others.
NIH3T3 tox: kills NIH 3T3 cells. Potency, µM (doses to about 96.7 µM), inactives show at the highest dose activity change, negative = cytotoxicity, usual class: inhibitors. 94,000 tested, 4.3% active. NIH 3T3 viability, CellTiter-Glo ATP luminescence, 48-72 h. AID 1345082; also: % is scaled to controls: 0 for no effect and ±100 for the full control effect; nearly all actives have a fitted effect of over 55% in size
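ATP-dependent luminescence (CellTiter-Glo) served as the viability signal for NIH 3T3 cells treated with compound for 48 or 72 hr at 37 °C.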
GPT2 inhibitor: inhibitors of human GPT2 alanine aminotransferase; Potency, µM (series often up to 57.7 µM), inactives show top-dose activity change, negative = inhibition, actives largely listed as inhibitors; Q8TD30; Recombinant GPT2, coupled pyruvate oxidase/HRP Amplex Red fluorescence; 100,000 tested, 0.25% active; also: % is scaled to controls: 0 for no effect and ±100 for the full control effect; nearly all actives have a fitted effect of over 60% in size
Target sequence (Q8TD30 whole entry, looked up): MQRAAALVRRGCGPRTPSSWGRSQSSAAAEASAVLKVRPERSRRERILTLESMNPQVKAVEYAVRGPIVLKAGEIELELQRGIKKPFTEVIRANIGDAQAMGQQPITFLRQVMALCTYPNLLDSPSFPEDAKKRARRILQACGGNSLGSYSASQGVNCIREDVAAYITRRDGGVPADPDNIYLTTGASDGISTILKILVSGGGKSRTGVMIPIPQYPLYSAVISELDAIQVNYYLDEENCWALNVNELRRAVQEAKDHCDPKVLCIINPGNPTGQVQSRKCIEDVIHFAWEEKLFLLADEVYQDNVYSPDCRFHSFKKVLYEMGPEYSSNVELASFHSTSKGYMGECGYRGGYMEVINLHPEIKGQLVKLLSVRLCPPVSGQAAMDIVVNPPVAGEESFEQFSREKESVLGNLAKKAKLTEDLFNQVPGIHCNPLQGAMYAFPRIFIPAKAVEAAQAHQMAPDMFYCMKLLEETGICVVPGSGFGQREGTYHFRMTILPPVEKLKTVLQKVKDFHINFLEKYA
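GPT2 10ng/uL, a-KG 250uM, L-Ala 2mM, HEPES pH7.5 + 0.0001% Tween; 30 min RT. Then Amplex mix (PO/HRP/ThPP), 30 min RT dark, fluorescence. AOA 50uM used as positive control.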
Luciferase inh: inhibitors of firefly (Photinus pyralis) luciferase; purified P. pyralis luciferase, luminescence, biochemical; Potency, µM (top dose mostly 115 µM), actives largely listed as inhibitors; P08659; 76,000 tested, 2.5% active; also: % is scaled to controls: 0 for no effect and ±100 for the full control effect; nearly all actives have a fitted effect of over 65% in size
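Purified P. pyralis luciferase (10nM final) in 50mM Tris acetate pH 7.5, 10mM Mg acetate, 0.01% Tween-20, 0.05% BSA with 10uM D-luciferin and 10uM ATP. Compounds titrated qHTS. Luminescence imaged on CCD.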
HEK293 tox: HEK 293 cell cytotoxicity. HEK 293 viability, ATP luminescence (CellTiter-Glo), 48-72 h. Potency, µM (top dose mostly 115 µM), without a hit: at the highest dose activity change, negative = cytotoxicity, usual class: inhibitors. 94,000 tested, 6.6% active. AID 1345083; also: % is scaled to controls: 0 for no effect and ±100 for the full control effect; nearly all actives have a fitted effect of over 60% in size
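HEK 293 cells seeded at 250 cells/well were exposed to compound for 48 or 72 hr at 37 degree Celsius. Viability taken as ATP content by CellTiter-Glo luminescence.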
hNpr1 antagonist: antagonists of human natriuretic peptide receptor Npr1. P16066. HEK293 hNpr1 GloSensor cGMP, ANP-stimulated luminescence. Potency, µM (doses to about 46.3 µM), for the others: at the top dose activity change, negative = inhibition, usual class: inhibitors. 76,000 tested, 1.6% active. AID 1347048; calls by dose curve; also: % is scaled to controls: 0 for no effect and ±100 for the full control effect; nearly all actives have a fitted effect of over 60% in size
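HEK293 cells stably expressing human Npr1 and cGMP GloSensor pGS-40F, loaded 2 h with 2% GloSensor reagent, given compound 30 min at room temperature. Luminescence read before and 20 min after 0.1 nM hNppA.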
NPR1 antag cnf: hNpr1 antagonism, confirmation assay; shares compounds with hNpr1 antagonist; HEK293 hNpr1 cGMP GloSensor luminescence, ANP-stimulated; Potency, µM (series often up to 57.6 µM), without a hit: top-dose activity change, negative = inhibition, usual class: inhibitors; 1,400 tested, 76% active; calls by dose curve; also: nearly all actives have a fitted effect of over 70% in size
Npr2 selectivity: antagonizes human Npr2, subtype selectivity check; shares compounds with hNpr1 antagonist; HEK293 hNpr2 GloSensor cGMP luminescence, CNP-stimulated; Potency, µM (top dose mostly 57.6 µM), inactives show at the highest dose activity change, negative = inhibition, hits mostly inhibitors; 1,400 tested, 67% active; AID 1347046; calls by dose curve; also: nearly all actives have a fitted effect of over 70% in size
FLuc counter: inhibits firefly luciferase, false Npr1 antagonist flag; purified FLuc enzyme, luminescence, Km substrate; AID 1347047; Potency, µM (doses to about 57.6 µM), without a hit: top-dose activity change, negative = inhibition, actives largely listed as inhibitors; shares compounds with hNpr1 antagonist; 1,400 tested, 0.7% active; also: 0% is about no effect
GloSensor cGMP: reduces cGMP signal in GloSensor control cells; shares compounds with hNpr1 antagonist; HEK293 GloSensor cGMP, SNP-stimulated, luminescence; Potency, µM (titrated, usually from 57.6 µM), for inactives: top-dose activity change, negative = inhibition, usual class: inhibitors; 1,400 tested, 69% active; AID 1347051; calls by dose curve; also: % is scaled to controls: 0 for no effect and ±100 for the full control effect; nearly all actives have a fitted effect of over 70% in size
* hit, by the source's call; i = inactive; ? = inconclusive; / = not tested or not shown; [ ] = another dose, or the depositor's remark. Unless noted, calls follow the shape of the dose curve; as a rule, active = well fitted curve in the direction sought with a large enough effect; inconclusive = small, poorly fitted or top-dose-only effect, or another doubt; inactive = no such curve, though single readings can be large; an effect the other way counts as inactive or inconclusive. Potency is read from the fitted curve at half-maximal effect.

SMILES	NIH3T3 tox	GPT2 inhibitor	Luciferase inh	HEK293 tox	hNpr1 antagonist	NPR1 antag cnf	Npr2 selectivity	FLuc counter	GloSensor cGMP
CCN(CC)c1cc(CCC(=O)N(C)Cc2ccccc2)ccn1	?	i	i	?	-20.1%	/	/	/	/
CC1(COc2cccnc2)COc2ccc(C(=O)NCc3ccc(F)cc3)cc2N1 (stereo unspecified)	?	-13.8%[88.5 µM]	i	56.2µM*	35.5µM*	31.4µM*	31.4µM*	2.5%[86.2 µM]	25µM*
COc1ccc(C(=O)NC2CCN(C(=O)c3ccccc3-c3ccc(OC)nn3)CC2)cc1	-16.4%	/	/	-8.0%	/	/	/	/	/
CCOC(=O)C1CCN(C(=O)C2CCc3nnc(C4CCN(C(C)=O)CC4)n32)CC1 (stereo unspecified)	-5.7%	4.0%	/	i	/	/	/	/	/
O=C1COc2ccc(-c3ccoc3)nc2CN1Cc1ccc(C(F)(F)F)cc1	79.4µM*	i	i	?	35.5µM*	35.3µM*	35.3µM*	-0.9%[86.2 µM]	35.3µM*
Cn1cc(C(=O)NCC2CN([S+](=O)([O-])c3ccccc3Cl)CC23CN(c2ccccc2)C3)cn1 (stereo unspecified)	-23.5%	?	i	?	-15.4%	/	/	/	/
CCOC(=O)C1CCN(C(=O)c2ccc3nnc(-c4ccc(OC(F)(F)F)cc4)n3c2)CC1	?	?	/	-17.0%	/	/	/	/	/
CCN(CC)C(=O)N1CCC(Oc2ccc(-c3noc(COC)n3)cc2)C1 (stereo unspecified)	-20.8%	i	i	?	7.94µM*	10.9µM*	13.7µM*	-6.4%	12.2µM*
CCCn1cc(-c2ccncc2)cc1C(=O)N1CCN(c2ccccc2OC)CC1	-5.5%	-6.0%	i	-12.3%	-17.1%	/	/	/	/
COCC1CN(C)CC12CCN(Cc1ccc(C#N)cc1)CC2 (stereo unspecified)	-24.3%	2.6%	i	?	0.7%	/	/	/	/
CCCCN(C)C(=O)CC1CCN(c2ccnc(OC)n2)CC1	?	i	i	?	11.2µM*	17.2µM*	15.3µM*	5.0%	10.9µM*
CCc1noc(CC2CCOC3(CCN(S(=O)(=O)c4cccc(OC)c4)CC3)C2)n1 (stereo unspecified)	?	-0.3%	i	?	15.8µM*	21.7µM*	21.7µM*	-1.1%	19.3µM*
C#CCNC(=O)c1cc(-c2ccc([S+](C)(=O)[O-])cc2)c2cccn2n1	?	-11.5%	/	?	/	/	/	/	/
O=C(Cc1cccc(F)c1)NC1CCN(c2cc(-c3cccs3)[nH]n2)C1 (stereo unspecified)	?	?	i	?	-14.7%	/	/	/	/
CC1(C)[C@H]2CC[C@@H](CNC(=O)c3ccccc3)[C@@H]1C2	?	4.0%[88.5 µM]	i	?	0.9%[70.6 µM]	/	/	/	/
COc1ccc(CNC(=O)N2CCC(Oc3ccc(-c4noc(C5CC5)n4)cc3)C2)cc1 (stereo unspecified)	?	-2.9%	i	?	17.8µM*	?	?	?	?
O=C(NCc1ccc(F)cc1)c1nc(-c2ccc(Cl)cc2Cl)c2cnccn12	?	-14.5%	/	?	/	/	/	/	/
O=C(C[C@@H]1CCNC[C@@H]1Cc1cc(CSc2ccccc2)on1)NC1CC1	-28.1%[174 µM]	-12.6%[88.5 µM]	i	-25.6%[172 µM]	3.7%[70.6 µM]	/	/	/	/
COc1cccc(-c2cccc(C(=O)N3CCN(C(=O)c4ccc(Cl)nc4)CC3)c2)c1	-23.2%	-3.8%	/	?	/	/	/	/	/
CN(C(=O)c1ccc2c(c1)NC(C)(COc1cccnc1)CO2)c1ccccc1 (stereo unspecified)	-36.9%[138 µM]	-20.1%[88.5 µM]	i	?	3.16µM*	3.53µM*	4.98µM*	-3.3%[86.2 µM]	3.14µM*
COCCC(=O)N1CCCC(Cc2nc(C3CCOCC3)no2)C1 (stereo unspecified)	i	-15.1%	i	2.7%	-17.7%	-6.7%	1.5%	1.4%	1.8%
CN1CCN(Cc2ccc(Nc3cnc4ccc(N5CCOCC5)nn34)cc2)CC1	-31.1%[138 µM]	?	i	?	-1.1%[70.6 µM]	/	/	/	/
COc1ccc(-c2cc(N3CCCN(C(=O)c4nn(C)c5ccccc45)CC3)n[nH]2)cc1	?	?	i	?	-11.8%	/	/	/	/
CCn1nc(C)c(CNC(=O)c2cc(COc3ccc4ncccc4c3)on2)c1C	?	3.9%	i	?	10µM*	21.7µM*	19.3µM*	-0.7%	17.2µM*
Cc1noc(C)c1CN1CC(N2CC(C(=O)NCc3ccccc3)CC2=O)C1 (stereo unspecified)	-4.7%	-3.7%	/	-0.2%	/	/	/	/	/
SMILES	NIH3T3 tox	GPT2 inhibitor	Luciferase inh	HEK293 tox	hNpr1 antagonist	NPR1 antag cnf	Npr2 selectivity	FLuc counter	GloSensor cGMP
CCc1noc(CC2CCOC3(CCN(S(=O)(=O)c4cccc(Cl)c4)CC3)C2)n1 (stereo unspecified)	?	i	i	?	10µM*	21.7µM*	?	-2.0%	21.7µM*
COc1ccccc1C(=O)NC1CCCc2c1[nH]c1c(Cl)cccc21 (stereo unspecified)	?	i	i	?	5.0%	/	/	/	/
COc1cccc(-c2cc3c(=O)n(CCNC(=O)Cc4ccc(Cl)cc4)ccn3n2)c1	-25.5%	i	?	-26.0%	?	/	/	/	/
O=C(NCCc1cccc(Oc2ccccc2)c1)[C@H]1CCC[C@H](O)C1	-35.0%	0.5%[11.5 µM]	i	?	14.1µM*	24.3µM*	21.7µM*	0.7%	21.7µM*
Cc1nn(-c2ccccc2)c2c1C(C(C)C)N(C1CCN(C(=O)Nc3ccccc3)C1)C2=O (stereo unspecified)	?	/	/	-11.8%	/	/	/	/	/
COc1ccc(C(=O)NC2CCN(c3nccc(Nc4ccccc4F)n3)CC2)cc1	-36.1%	-6.8%	/	?	/	/	/	/	/
